Each structure is given as a SMILES string. Calls of active or inactive are those of the source.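 Rule for the calls: active = EC50 at or below 10 µM; inactive = EC50 above 10 µM.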 Where only a bound is given, the exact number is not on record here.

Our source for the EC50 values is PubChem BioAssay AID504697 (The Scripps Research Institute Molecular Screening Center, 2011).

The test in a line: fluorescence interference artefacts, compound only, dose response, artefact control for cardiac thin filament activator project, biochemical, no RTF in test wells (AID 504697).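 Note: emission near 535 nm under roughly 485 nm excitation as for IANBD.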 Conditions: compound-only fluorescence in RTF assay buffer with Ca2+ (no RTF in test wells), artifact counterscreen.
Turning to `O=C(CSC1=NS(=O)(=O)c2ccccc2N1)N1CCCCC1`, the EC50 is > 71.5 µM (inactive).
The value for `CC1(C)CC(=O)C=C(Nc2ccccc2N)C1` was > 71.5 µM (inactive); that for `Cc1cc(NC(=O)COC(=O)C(Cc2ccccc2)NC(=O)c2ccco2)no1` (stereo unspecified) was > 71.5 µM (inactive).
`Cc1cc(C=C2C(=O)c3ccccc3C2=O)c(C)n1-c1ccccc1`: the EC50 was 29.9 µM (inactive).
For `O=C(O)c1ncc(-c2ccccc2)cn1`, the EC50 was > 71.5 µM (inactive).
As to `Cc1ccc(/C=C2\Oc3c(ccc(O)c3CN3CCN(CCO)CC3)C2=O)cc1`, the EC50 is 34.2 µM (inactive).
The value for `COc1ccccc1NC(=O)COC(=O)c1cnc(C)cn1` was > 71.5 µM (inactive).
In the case of `COc1ccc(/C=C/C(=O)NC(=S)Nc2ccc(C(=O)O)cc2)cc1`, the EC50 is > 71.5 µM (inactive).
For the molecule `CC(=O)Oc1ccc(N2C(=O)C3C(C2=O)C(C(=O)c2ccc(Cl)cc2)N2CCCC32)cc1` (stereo unspecified), the EC50 is 58.7 µM (inactive).
Consider `C[C@@H](C(=O)N1CCNCC1)n1cc(CCCN=C(N)N)nn1`, for which the EC50 was > 71.5 µM (inactive).
As to `Cc1ccc(C)c(C(=O)CSc2n[nH]c(C(C)C)n2)c1`, the EC50 was > 71.5 µM (inactive).
`COc1cc(CCCN2C(=S)NC[C@@H]2CC2CCCCC2)cc(OC)c1OC`: the EC50 was > 71.5 µM (inactive).
Turning to `CN1c2ccccc2C(O)=C(C(=S)Nc2ccc(F)c(Cl)c2)S1(=O)=O`, the EC50 is > 71.5 µM (inactive).
Turning to `C=COc1ccc(N2C(=O)c3ccccc3OC2C)cc1` (stereo unspecified), the EC50 is > 71.4 µM (inactive).
For the molecule `CCOC(=O)c1cc2n(c1N)-c1ccccc1C2=O`, the EC50 was 62.6 µM (inactive).
`CN(/N=C/c1ccc(N(C)C)cc1)C1=NS(=O)(=O)c2ccccc21`: the EC50 is 22.5 µM (inactive).
Under `CC(=O)Nc1cc(C(=O)NCc2ccco2)ccc1Sc1ccc(F)cc1` stands > 71.5 µM (inactive); under `O=C(c1cnc2ccccc2n1)N1CCN(c2ccc(C(F)(F)F)cn2)CC1`, > 71.4 µM (inactive).
For `N#C/C(=C\c1ccc(N2CCOCC2)o1)C(=O)NC1CCCCC1`, the EC50 was 16.5 µM (inactive).
For the molecule `Cc1ccnc2nc(C(=O)OCC(=O)NCCc3ccccc3)nn12`, the EC50 was > 71.5 µM (inactive).
For the molecule `O=C(CCSc1ccccc1)N1CCN(C(=O)c2ccco2)CC1`, the EC50 is > 71.5 µM (inactive).
Take `COc1cc(N2CCCC2)c(OC)cc1/C=C1/NC(=S)NC1=O`: the EC50 was 4.35 µM (active).
As to `CCc1ccc2c(COC(=O)CNS(=O)(=O)c3ccc(NC(C)=O)cc3)cc(=O)oc2c1`, the EC50 is > 71.5 µM (inactive).
For the molecule `O=c1[nH][nH]c(C(F)(F)F)c1C=Nc1cccc(Cl)c1`, the EC50 was > 71.5 µM (inactive).
Turning to `COc1ccc(/C=N/NC(=O)c2cccnc2)cc1CN1CCOCC1`, the EC50 is > 71.5 µM (inactive).
Take `O=C(O)CCC(=O)Nc1cc(C(F)(F)F)cc(C(F)(F)F)c1`: the EC50 was > 71.4 µM (inactive).
The value for `CN(C)c1ccc(N=Cc2nc(-c3ccccc3)oc2O)cc1` was 6.84 µM (active).
Under `Oc1ccc2ccc3cccc[n+]3c2c1` stands 2.46 µM (active).
The value for `CCOC(=O)/C(=C/C1=CC(=C/N(C)C)/C(=O)O1)C(C)=O` was 15.3 µM (inactive); that for `Cc1ccc(-c2ccc(OC(=O)c3ccc(=O)[nH]c3)c(C)c2)cc1` was > 71.5 µM (inactive).
With `CCCNC(=O)Cn1c(=O)/c(=C\c2ccc(-c3ccc([N+](=O)[O-])cc3)o2)s/c1=C\C(=O)C(C)(C)C`, the EC50 was 0.335 µM (active).
Regarding `COc1ccc2ccccc2c1C(O)c1nccn1C` (stereo unspecified), the EC50 is 10.7 µM (inactive).
`N=c1c2c(ncn1Cc1ccco1)Oc1cc(O)ccc1C2c1ccccc1` (stereo unspecified): the EC50 is > 71.4 µM (inactive).
Regarding `Cc1ccc(/C=C2/SC(=O)NC2=S)o1`, the EC50 is > 23.8 µM (inactive).
Consider `CSc1ccc(C2C(C(=O)c3ccco3)=C(O)C(=O)N2c2nnc(SC)s2)cc1` (stereo unspecified), for which the concentration for a half-maximal effect (EC50) is 0.726 µM (active).
Consider `COc1cc(/C=C(\C#N)c2nc3ccccc3[nH]2)cc(OC)c1O`, for which the EC50 was 11.1 µM (inactive).

For orientation: EC50 means the midpoint of the concentration-response curve.
